Assay outcomes from PubChem BioAssay.
SKKanGAS inh: SKKanGAS growth inhibition; S. pyogenes SKKanGAS, kanamycin growth, BacTiter-Glo, 6 h; inhibition, % at 7.5 µM; 1.3% of 300,000 active;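 active means mean replicate score, as percent of positive control median, at least 50; inconclusive means mean below 50 but one replicate at or above 50; inactive means mean and every replicate below 50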;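 further: strain carries kanamycin resistance gene driven by streptokinase promoter and grows in 40 µg/ml kanamycin; loss of luminescence reflects streptokinase promoter inhibition or plain growth inhibition; 0% = median of DMSO wells and 100% = positive control at its reference dose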
tim10-1 inh: growth inhibitors of tim10-1 mutant yeast; S. cerevisiae tim10-1 ts strain growth, BacTiter-Glo, 24 h; inhibition, % at 20 µM; 2.2% of 330,000 active; AID 463190;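 active means inhibition of at least 40%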;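 further: mutant grown at 25 °C; 0% = DMSO wells with yeast and 100% = wells holding no yeast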
tim23-1 inh: tim23-1 yeast growth inhibition; S. cerevisiae tim23-1 growth, BacTiter-Glo luminescence, 24 h; inhibition, % at 20 µM; 1.3% of 330,000 active; AID 463212;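 active means growth inhibition of the mutant yeast at or above 50%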;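 further: temperature-sensitive mutant grown at 25 °C; plate controls were DMSO-treated mutant yeast for no effect and medium wells lacking yeast for full effect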
TIM10 inh: inhibits growth of TIM10 yeast strain; 1.4% of 330,000 active; inhibition, % at 10 µM; S. cerevisiae TIM10 strain growth, BacTiter-Glo luminescence, 24 h;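 active means inhibition of 40% or more at the single tested concentration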;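 further: wild-type TIM10 isogenic control strain grown at permissive 25 °C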
NLRP3 yeast inh: inhibitors of NALP3 inflammasome in yeast. Yeast reconstituted NLRP3/ASC/caspase-1, beta-gal luminescence, 24 h. inhibition, % at 10 µM. 0.39% of 330,000 active. AID 2825;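 active means inhibition of 50% or more; inactive means inhibition below 50%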;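 further: plate controls were induced DMSO wells for no effect and uninduced yeast grown without galactose for full effect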
tim10-1 conf: tim10-1 yeast growth inhibition, confirmed; inhibition, % at 20 µM; AID 463213; S. cerevisiae tim10-1 ts strain growth, BacTiter-Glo, 24 h; shares compounds with tim10-1 inh; 56% of 7,400 active;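 active means inhibition of yeast growth at or above a set limit in either of two repeat tests at 20 µM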;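 further: tim10-1 mutant grown at permissive 25 °C to find synthetic lethal compounds; 0% = DMSO yeast wells and 100% = medium wells without yeast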
* marks the source's active call; other numbers are inactive results; ? = inconclusive; · = no result given. Compounds with a hit are over-represented: about 4.6% of the library has one in this group of screens.

SMILES | SKKanGAS inh | tim10-1 inh | tim23-1 inh | TIM10 inh | NLRP3 yeast inh | tim10-1 conf
CN(CC(=O)O/N=C(\N)c1ccccn1)S(=O)(=O)c1ccc(Br)cc1 | -6.6 | 31.9 | 22.7 | 12.6 | 19.6 | ·
COc1cc(/C=C(/C#N)C(=O)Nc2ccccc2)c(Br)cc1OCc1ccc(C(=O)O)cc1 | -0.6 | 42.7* | 42.3 | 30.7 | -54.5 | 39.9*
CC1CCc2nc(/C(C#N)=C/c3cccnc3)sc2C1 (configuration not stated) | 7.2 | 42.0* | 12.3 | 27.4 | 24.2 | 30.0
COc1ccc(/C=C/c2ccc(=O)n(Cc3ccccc3)n2)cc1 | 4.6 | 40.1* | 22.1 | -0.2 | 13.1 | -1.1
Cc1ccccc1CC1(CO)CCCN(C(=O)c2ccc3ncccc3c2)C1 (configuration not stated) | -2.0 | 26.8 | 14.8 | 22.1 | 10.9 | ·
Cc1ccccc1-c1nc(CS(=O)CC(=O)NC(C)CCc2ccccc2)c(C)o1 (configuration not stated) | -6.8 | -3.7 | 22.7 | 17.0 | 8.1 | ·
CCOC(=O)C1CCN(S(=O)(=O)c2cccc3nonc23)CC1 | 0.0 | 10.6 | 14.5 | 6.6 | 16.8 | ·
N#CCCN1CCN(C(=S)c2ccc(-c3ccc(Cl)cc3)o2)CC1 | -9.0 | 44.7* | 32.2 | 20.0 | 5.9 | 22.0
Brc1ccc(/C=N/Nc2ccc3ccccc3n2)cc1 | 3.1 | 47.6* | 34.6 | 16.0 | 19.3 | 14.0
COc1ccccc1C(=O)Nc1ccnn1C1CCN(Cc2cnn(C)c2C)CC1 | -1.9 | -2.1 | 6.6 | 8.6 | 9.1 | ·
NC(=O)c1ccc(NC(=O)CSc2nnc(-c3cccnc3)n2Cc2ccco2)cc1 | -2.1 | 18.7 | 10.5 | -2.4 | 9.5 | ·
Clc1ccccc1C1CC(c2ccccc2)Nc2ncnn21 (configuration not stated) | -2.5 | 9.0 | 20.9 | 2.6 | 3.6 | ·
CN(C)/C=C/C(=O)c1ccc2noc(-c3ccc(F)cc3)c2c1 | 11.7 | 41.9* | 31.0 | 8.9 | 7.9 | 12.9
CCOC(=O)C1NN=C(C(=O)c2ccccc2)C1c1ccc(Cl)cc1 (configuration not stated) | -9.5 | 42.7* | 29.3 | 8.9 | -16.5 | 18.9
COc1ccc2c(c1)CCc1c(C(=O)N3CCOCC3)noc1-2 | -5.4 | 8.5 | 6.7 | -10.3 | 9.8 | ·
Cc1cc(Cl)nc(Cl)c1C(=O)NCc1ccc(Cl)cc1 | 5.8 | -9.0 | 1.1 | -30.1 | 33.3 | ·
O=C(Nc1ccccc1)c1cc(-n2cnnc2)ccc1Cl | -3.0 | 3.8 | -12.1 | 4.8 | 8.7 | ·
C=C1/C(=C\C=C2/CCC[C@]3(C)[C@@H]([C@H](C)/C=C/[C@@H](O)C4CC4)CC[C@@H]23)C[C@@H](O)C[C@@H]1O | 9.4 | 44.0* | 41.5 | 9.9 | 48.0 | 26.2
CCC(=O)Nc1cccc(-c2cnc3ccccc3n2)c1 | 2.4 | 12.2 | -13.4 | -1.9 | 16.9 | ·
C[C@@H]1CN([C@@H](C)CO)C(=O)c2cc(N(C)C)ccc2O[C@@H]1CN(C)S(C)(=O)=O | · | 6.2 | 0.1 | -5.3 | 8.9 | ·
CC(C)CN1C(=O)C(=O)N(CC(=O)N2CCN(c3ccccc3)CC2)C1=O | 19.2 | -16.8 | 2.9 | -6.3 | 3.2 | ·
CCOC(=O)C1CCN(C(=O)C2CCN(S(=O)(=O)N3CCC4(CC3)OCCO4)CC2)CC1 | -0.5 | 27.0 | 6.4 | 10.8 | 11.0 | ·
CN1CCN(CC(=O)c2cc(C(C)(C)C)c(O)c(C(C)(C)C)c2)CC1 | 1.7 | 43.9* | 23.6 | 24.4 | -14.8 | 25.9
CCOC(=O)Cc1nnc2c(Nc3ccc(Cl)cc3)nc3nonc3n12 | ? | 50.5* | 48.6 | 30.1 | -16.8 | 33.2*
COC(=O)C1=CN(C(C)c2ccccc2)C=C(C(=O)OC)C1c1cc(OC)c(OC)c(OC)c1 (configuration not stated) | -2.3 | 43.1* | 43.7 | 17.1 | 10.2 | 21.3
SMILES | SKKanGAS inh | tim10-1 inh | tim23-1 inh | TIM10 inh | NLRP3 yeast inh | tim10-1 conf
O=C(Nc1ccc(N2CCCCC2)cc1)c1ccccn1 | 5.9 | 40.9* | 43.5 | 20.6 | 26.6 | 30.6*
C=CCSc1n[nH]c2nc3c(c(=O)n12)C1(CCCC1)Cc1ccccc1-3 | · | 20.0 | 28.7 | 26.8 | -8.8 | ·
O=C(NCc1ccc2c(c1)OCO2)c1nc(S(=O)(=O)Cc2ccccc2F)ncc1Cl | -17.6 | -17.2 | 36.5 | -21.0 | 18.9 | ·
COc1ccc(S(=O)(=O)Nc2ccc3c(c2)C(=O)N([C@H](C)CO)C[C@H](C)[C@@H](CN(C)S(=O)(=O)c2cccs2)O3)cc1 | · | 18.7 | 9.3 | -7.1 | 17.6 | ·
CC(=O)C1=C(C)N(Cc2ccccc2)C(=O)N[C@@H]1c1cccc(C(F)(F)F)c1 | 12.2 | 41.5* | 37.6 | 23.6 | 16.2 | 25.9
COc1ccccc1N1CCN(S(=O)(=O)c2ccc3c(c2)NC(=O)C(C)S3)CC1 (configuration not stated) | 3.3 | 42.7* | 45.6 | 12.8 | 8.8 | 6.0
